# Screening data (PubChem)
# ELG1 DNA repair: ELG1-dependent DNA repair inhibition; HEK293T ELG1-luciferase reporter, luminescence, 16 h; DNA damage induced by 5-fluorouridine; Potency, µM (titrated, usually from 46.1 µM), hits mostly inhibitors; 2.3% of 330,000 active; further: nearly all actives have a fitted effect of over 55% in size
#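 Cells (2,000 per well) received 5-fluorouridine plus test compound or DMSO and were incubated 16 hr at 37 °C, 5% CO2. Luciferase activity was read by luminescence 30 min after ONE-Glo addition; signal suppression marked inhibition of damage-induced ELG1 function.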
# SMN2 splice up: enhancers of SMN2 splice variant expression. HEK293 SMN2-luciferase splicing reporter, luminescence, 30-36 h. Potency, µM (titrated, usually from 46.1 µM), hits mostly activators. 2.8% of 210,000 active. AID 1458; further: nearly all actives have a fitted effect of over 55% in size
#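 HEK293 cells carry an SMN2 […]–luciferase reporter in which exon 7 inclusion puts luciferase in frame. Cells were plated 10-12 h before compound addition, then incubated 30-36 h at 37C. ONE-Glo luminescence was read; sodium butyrate at 4.5 mM final served as control.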
# Rab9 promoter act: activators of Rab9 promoter | Potency, µM (series often up to 9.22 µM), hits mostly activators | 2.8% of 320,000 active | Huh7 Rab9 promoter-luciferase reporter, luminescence, 24 h | AID 485297; further: nearly all actives have a fitted effect of over 60% in size
#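 Rab9 promoter-driven luciferase in stably transfected Huh7 cells; 1500 cells/well rested 2 h, exposed to compound in DMSO for 24 h at 37 °C, 5% CO2. Luminescence read 10 min after adding luciferase reagent at ambient temperature.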
# ELG1 genotoxic: induces genotoxicity in HEK293T cells with luciferase-tagged ELG1; AID 504466; 1.3% of 330,000 active; HEK293T ELG1-luciferase reporter, luminescence, 16 h; Potency, µM (top dose mostly 46 µM), usual class: activators; further: nearly all actives have a fitted effect of over 60% in size
#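 ELG1-luciferase HEK293T cells, 2,000/well; compound pinned in; 16 hr, 37 °C, 5% CO2; ONE-Glo, 30 min RT; luminescence on CCD imager.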
# NPC1 promoter act: activators of NPC1 promoter; Huh7 NPC1 promoter luciferase reporter, 24 h; Potency, µM (top dose mostly 9.22 µM), hits mostly activators; 2.4% of 320,000 active; further: nearly all actives have a fitted effect of over 60% in size
#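 Huh7 reporter cells (NPC1 promoter driving luciferase) are dosed with compound for 24 h at 37 °C, 5% CO2; luciferase detection reagent is then added and luminescence measured after 10 min at ambient temperature.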
# FLuc modulator: inhibits or activates purified firefly luciferase, miR-21 counter-screen; purified FLuc, Km substrates, luminescence inhibition; Potency, µM (doses to about 57.5 µM), usual class: inhibitors; 6.9% of 360,000 active; further: nearly all actives have a fitted effect of over 55% in size
# Target sequence (P08659 whole entry, looked up): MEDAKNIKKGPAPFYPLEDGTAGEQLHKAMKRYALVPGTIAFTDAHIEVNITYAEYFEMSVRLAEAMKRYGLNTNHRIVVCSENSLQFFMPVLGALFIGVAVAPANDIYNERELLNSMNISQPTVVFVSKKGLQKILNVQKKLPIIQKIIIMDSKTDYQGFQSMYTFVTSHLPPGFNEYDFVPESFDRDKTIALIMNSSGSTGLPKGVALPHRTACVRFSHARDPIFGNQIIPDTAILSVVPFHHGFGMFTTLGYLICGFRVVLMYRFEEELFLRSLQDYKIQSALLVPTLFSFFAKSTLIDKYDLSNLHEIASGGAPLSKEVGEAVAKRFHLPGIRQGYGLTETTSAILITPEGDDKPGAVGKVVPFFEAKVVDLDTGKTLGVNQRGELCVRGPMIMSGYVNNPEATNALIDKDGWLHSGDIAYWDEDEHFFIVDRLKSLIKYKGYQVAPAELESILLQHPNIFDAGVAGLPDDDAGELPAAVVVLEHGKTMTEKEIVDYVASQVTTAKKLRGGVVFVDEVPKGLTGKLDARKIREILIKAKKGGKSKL
#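 Purified P. pyralis luciferase, 10 nM final, with Km-level 10 uM D-luciferin and 10 uM ATP in 50 mM Tris acetate pH 7.5, 10 mM Mg acetate, 0.01% Tween-20, 0.05% BSA; 6-point qHTS titration about 60 µM downward; luminescence read.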
# A number is an active result; 0 = inactive; ? = inconclusive; - = not tested or not shown. Only some compounds are listed: those with a hit (about 9.3% of all), similar ones and a draw of the others. The call rests on the fitted dose curve; in most records, active means well fitted curve in the direction sought with a large enough effect; inconclusive means small, poorly fitted or top-dose-only effect, or another doubt; inactive means no such curve, though single readings can be large; an effect the other way counts as inactive or inconclusive.
SMILES,ELG1 DNA repair,SMN2 splice up,Rab9 promoter act,ELG1 genotoxic,NPC1 promoter act,FLuc modulator
CCN(CC)CCN1C(=O)c2ccccc2NC1c1ccc(N(C)C)cc1 (configuration not stated),?,0,0,0,0,23.9µM
COc1ccc(OC)c(S(=O)(=O)NCc2cccn2Cc2cccc(C)c2)c1,-,-,-,-,-,0
O=C(Nc1cccc(NC(=O)c2cccs2)c1)c1cccnc1,?,0,0,0,0,?
COc1ccc(N(C)S(=O)(=O)c2ccc3c(c2)NC(=O)CC(=O)N3)c(OC)c1,0,-,0,0,0,0
CCCCCCc1ccc(-c2ncc(N)cn2)cc1,?,11µM,?,?,0,12µM
Cc1cc(NC(=O)c2ccoc2C)ccc1Br,?,-,?,?,?,7.6µM
CC1(C(=O)O)COC(c2ccc(Cl)cc2)OC1 (configuration not stated),0,-,0,0,0,0
CC(C)(C)c1nc2ccc(NS(=O)(=O)c3ccc(F)c(F)c3F)cc2[nH]1,0,-,0,0,0,0
O=C(Nc1ccccc1Cl)N1CCN(c2ccc3nnc(-c4ccccc4)n3n2)CC1,13µM,0,0,0,0,0
CCCCn1c(N)c(N(C)C(=O)c2cccc(-n3cnnn3)c2)c(=O)[nH]c1=O,0,-,-,0,-,-
CCc1ccc(-c2ccc(C(=O)C(F)(F)F)[nH]2)cc1,?,?,1.1µM,?,2µM,2.1µM
COc1cccc(C(=O)Nc2ccccc2NC(=O)c2cccc(OC)c2)c1,?,-,0,0,0,0
O=C(Nc1ccc(Cl)cc1Cl)c1n[nH]c(Cn2cncn2)n1,?,0,0,?,0,4.3µM
CC(C)c1ccccc1OCC(=O)N(C)CC(=O)Nc1ccc(F)cc1,0,-,0,0,0,0
CCN(Cc1ccccc1)S(=O)(=O)c1cc(C(=O)NC(C)C2CC3CCC2C3)ccc1OC (configuration not stated),6.5µM,0,0,0,0,0
CS(=O)(=O)N1CCCC(C(=O)N2CCN(c3cccc(Cl)c3)CC2)C1 (configuration not stated),0,0,0,0,0,0
NS(=O)(=O)c1ccc(NC(=O)/C=C/c2cn(-c3ccccc3)nc2-c2cccc(Cl)c2)cc1,?,0,0,0,0,0
COc1cccc(CC(=O)NNC(=O)CN(C)S(=O)(=O)c2ccc(C)cc2)c1,?,-,-,0,-,-
CCOCCCNc1ccc(-c2ccccc2)nn1,?,14µM,2.2µM,13µM,?,?
COc1cc(CC(NC(C)=O)C(=O)NC2CCN(c3nc(C)cc(C)c3C#N)CC2)cc(OC)c1 (configuration not stated),0,0,0,0,0,0
CCCCCC(=O)Nc1nc2ccccc2[nH]1,?,14.1µM,?,?,?,13.5µM
O=C(Nc1ccc(F)cc1)c1cc2ccccc2o1,?,-,3.2µM,0,3.5µM,6.7µM
O=C(/C=C/c1ccc2c(c1)OCO2)Nc1nc(-c2ccc(F)cc2)cs1,?,0,0,0,0,?
COc1ccc(C(=O)CCC(=O)Nc2ccc(F)cc2F)cc1,-,-,-,-,-,0
Cc1ccc(C(=O)NC(=S)Nc2ccc3c(c2)OCCO3)c(C)c1,?,0,?,?,?,9.5µM
SMILES,ELG1 DNA repair,SMN2 splice up,Rab9 promoter act,ELG1 genotoxic,NPC1 promoter act,FLuc modulator
CC(C)(C)c1ccc(-c2noc(CCC(=O)Nc3cccnc3)n2)cc1,0,-,0,?,0,1.69µM
CSc1ncccc1C(=O)OCC(=O)c1cc(C)n(CC2CCCO2)c1C (configuration not stated),?,-,0.4µM,?,1.1µM,0.6µM
O=C(CN1C(=O)COc2ccc(S(=O)(=O)N3CCCC3)cc21)N1CCN(c2ccc(F)cc2)CC1,-,0,-,-,-,0
CCOc1ccc2nc(/N=C/c3c(C)[nH]n(-c4ccccc4)c3=O)sc2c1,?,22.4µM,?,?,?,6.75µM
O=C(CSc1nc2ccccc2[nH]1)N1CCCCC1,?,10µM,3.5µM,8.2µM,?,21µM
CCCn1c(SC2C(=O)CC(C)(C)CC2=O)nc2c1c(=O)n(C)c(=O)n2C,0,0,0,0,0,0
